Test results: PubChem BioAssay
Activity calls are given as the source filed them. The rule behind the calls is not given here.

Molecular target: Pantothenate synthetase (Mycobacterium tuberculosis (strain ATCC 25618 / H37Rv)) (UniProt P9WIL5)
Experiment: Recombinant Mtb pantothenate synthetase (PanC) inhibitors, coupled enzyme, confirmatory (AID 375);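 note: 0% = full reaction with vehicle and 100% = no enzyme background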
Details: coupled enzyme assay; at 10 µM, hits give high values

Pantothenate synthetase (Mycobacterium tuberculosis (strain ATCC 25618 / H37Rv)), sequence (P9WIL5 whole entry, looked up): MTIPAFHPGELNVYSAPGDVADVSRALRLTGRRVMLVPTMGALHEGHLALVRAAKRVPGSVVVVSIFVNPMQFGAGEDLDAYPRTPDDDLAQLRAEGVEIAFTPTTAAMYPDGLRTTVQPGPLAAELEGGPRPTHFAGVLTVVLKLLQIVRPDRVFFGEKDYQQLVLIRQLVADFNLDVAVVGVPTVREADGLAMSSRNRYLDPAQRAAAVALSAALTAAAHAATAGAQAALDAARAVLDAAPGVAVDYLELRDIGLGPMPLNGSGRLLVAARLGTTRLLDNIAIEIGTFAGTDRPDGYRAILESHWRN

Compound	inhibition
CC(C)OC(=O)c1cc(NC(=O)C2C3CCC(O3)C2C(=O)O)cc(C(=O)OC(C)C)c1 (stereo not given)	0% (inactive)
COCCN1C=C(C(=O)OC)C(c2cc3c(cc2Br)OCO3)C(C(=O)OC)=C1	0% (inactive)
COC(=O)c1ccccc1NC(=O)Cn1ccnc1	0% (inactive)
Cc1cc(C)c2c(=O)n(CC(=O)N3CCC(Cc4ccccc4)CC3)sc2n1	0% (inactive)
O=C(c1ccccc1-c1nc(-c2ccccc2)no1)N1CCCC1	0% (inactive)
CC(CCc1ccccc1)NC(=O)C1CCN(S(=O)(=O)c2cnc[nH]2)CC1 (stereo not given)	4% (inactive)
CCn1c(=N)n(CC(=O)c2ccco2)c2ccccc21	0% (inactive)
C1CNCCNCCNCCN1	0% (inactive)
O=C(OCC(=O)c1ccc[nH]1)c1ccc(S(=O)(=O)N2CCCCC2)cc1	1% (inactive)
Cc1nc2sc(C(c3cccc(F)c3)N3CCN(C(=O)c4ccco4)CC3)c(O)n2n1 (stereo not given)	0% (inactive)
CC(C)OP(=O)(c1ccc(N(C)C)cc1)C(O)c1ccccc1F (stereo not given)	0% (inactive)
Cc1nn(Cc2ccccc2)c2c1C(c1ccncc1)C(C#N)=C(N)O2 (stereo not given)	0% (inactive)
CCC(C)NC(=O)c1ccccc1NC(=O)C(C)N(c1ccccc1)S(C)(=O)=O (stereo not given)	0% (inactive)
CCOc1ccc(N(CC(=O)OC)S(=O)(=O)c2ccc(OC)c(OC)c2)cc1	0% (inactive)
CCOC(=O)/N=C(/NC(=O)Nc1ccc(C(=O)OCC)cc1)OC	0% (inactive)
COC(=O)Nc1nc2ccc(C(=O)c3ccccc3)cc2[nH]1	1% (inactive)
CCSc1nnc(NC(=O)C(CC)(C(F)(F)F)C(F)(F)F)s1	0% (inactive)
c1ccc(C2(Cn3ccc4ccccc43)OCCO2)cc1	0% (inactive)
C=C(Cl)COC(=O)[C@H]1C2C=CC(C2)C1C(=O)O (stereo not given in full)	2% (inactive)
CCc1nnc(SCC(=O)NC2CCCCC2)nc1CC	1% (inactive)

Compound	inhibition
CCC(=O)Oc1ccc(C/C(=N\O)c2ccc(O)cc2O)o1	0% (inactive)
O=C(NCc1cccnc1)c1cn(CCc2ccccc2)nn1	0% (inactive)
CC(=O)c1cc(F)c(N2CCN(C(=O)Cc3ccccc3)CC2)cc1C	0% (inactive)
CCOC(=O)N1CCN(S(=O)(=O)c2ccc(Br)s2)CC1	11% (inactive)
O=C(CP(=O)(c1ccccc1)c1ccccc1)N1CCCCC1	6% (inactive)
CCOCCn1c(CN2CCC(Cc3ccccc3)CC2)nc2c1c(=O)n(C)c(=O)n2C	0% (inactive)
Cc1cccc(C)c1NC(=O)c1cc(S(=O)(=O)N2CCOCC2)ccc1F	0% (inactive)
O=c1c2c(nc3nc(CCc4ccccc4)[nH]n13)CCC2	9% (inactive)
COc1ccc(OCc2nc(C#N)c(N3CCN(c4ccc(OC)cc4)CC3)o2)cc1	2% (inactive)
Cc1ccc(C)c(-c2nc3cc(N)ccc3o2)c1	0% (inactive)
CCC(Sc1nc(-c2ccccc2)c(C#N)c(=O)[nH]1)C(=O)Nc1cc(C)on1 (stereo not given)	0% (inactive)
Cc1ccc(C(=O)N2CCN(C(=O)c3ccc(C)c(C)c3)C(C)C2)cc1C (stereo not given)	7% (inactive)
CCOC(=O)c1sc2nc(NC(=O)C3CCCCC3)sc2c1C	2% (inactive)
COc1cc(NC(=O)c2ccco2)c(OC)cc1NC(=O)CCC(=O)Nc1cc(C)cc(C)c1	8% (inactive)
Nc1c(Sc2ccccc2)c(=O)[nH]c(=O)n1Cc1ccccc1	0% (inactive)
CCN(CC)CCNC(=O)c1ccc(N2CCCCC2)c(NS(=O)(=O)c2ccc(C)cc2)c1	12% (inactive)
Cc1cccc(-n2ncc3c(NCc4ccccn4)ncnc32)c1	6% (inactive)
COc1cccc(NC(=O)CSc2nnnn2C(C)C)c1	6% (inactive)
C=C(C)Cn1c(CCCNC(=O)C(C)(C)C)nc2ccccc21	0% (inactive)
Nn1c(SCC(=O)Nc2ccc3c(c2)OCO3)nnc1C1CC1	4% (inactive)
